# From PubChem BioAssay AID1626 (SRMLSC, 2009)
# “And” between values parts separate entries of the source, which are not always exact repeats. Equal values may be shown once. Hit rate of the full screen: of about 220,000 compounds, about 2,000 (0.91%) were called active. About 2% were inconclusive and are not listed. No stated cut-off is given here; in the data, inconclusive means inhibition above about 80% without an active follow-up result; inactive means below that; test concentration not stated here. The list is a sample of the results. Potency and affinity values are given separately.
# Assay: M. tuberculosis H37Rv growth inhibitors, H37Rv strain (AID 1626);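 further: bacteria incubated seven days before Alamar blue readout; 0% = bacteria only wells and 100% = bacteria with antibiotic wells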
# Details: hits give high values, concentration not given here
row,SMILES,inhibition
1,O=C(Nc1nnc(CC2=CCCCC2)s1)Nc1ccccc1F,-2.47% (inactive)
2,Cc1nnc2c3ccccc3c(-c3ccccc3)nn12,5.99% (inactive)
3,CCCC(=O)c1c[nH]c(C(=O)NCc2ccco2)c1,-9.43% (inactive)
4,Cc1ccc(Cn2cc(/C=N/NC(=O)Cc3nnc(NC(=O)c4ccc(C)cc4)s3)c3ccccc32)cc1,7.8% (inactive)
5,O=C(CCNC(=O)c1ccco1)NCc1ccccc1,0.15% (inactive)
6,COc1ccc(CCNc2nc(N3CCOCC3)nc(N3CCOCC3)n2)cc1OC,8.14% (inactive)
7,COc1ccc(N2CCN(c3nc(NCCc4ccc(OC)c(OC)c4)nc(OC)n3)CC2)cc1,34.2% (inactive)
8,CC(C)CCN1CCN(Cc2ccc(C#CC(C)(C)O)s2)CC1CCO (stereo not given),9.71% (inactive)
9,CC(=O)c1ccc(-c2ccc(C(=O)N3CCCc4ccccc43)o2)cc1,17.9% (inactive)
10,CSc1sc(-c2ccnc(=S)[nH]2)c(-c2ccccc2)c1C#N,-4.19% (inactive)
11,Cc1ccc(NC(=O)CNCc2ccccc2)c(Br)c1,-0.29% (inactive)
12,CCOC(=O)N1CCN(CCC(=O)Nc2cccc(Br)c2)CC1,-0.92% (inactive) and -12.2% (inactive)
13,COc1ccccc1NC(=O)CSCc1nc2ccccc2[nH]1,-0.98% (inactive)
14,COC(=O)Nc1ccc(Oc2ccccc2)cc1,-4.37% (inactive)
15,Cc1ccc(C(=O)NCc2ccccc2)cc1Br,-8.73% (inactive)
16,CCOC(=O)N1CCN(CCC(=O)Nc2ccc(Br)cc2)CC1,-16.8% (inactive)
17,O=C(CNCc1ccccc1)Nc1ccc(F)cc1,-5.31% (inactive)
18,O=C(CSCc1nc2ccccc2[nH]1)Nc1ccccc1,0.99% (inactive)
19,CCc1cccc(NC(=S)N(CCCN2CCOCC2)C(C)c2cc3cccc(OC)c3o2)c1 (stereo not given),-11.9% (inactive)
20,COc1ccc(CNC(=O)CCSCc2cccc(Cl)c2)c(OC)c1,-4.73% (inactive)
21,O=C(Nc1nc(-c2ccc(S(=O)(=O)N3CCCC3)cc2)cs1)c1ccco1,7.57% (inactive)
22,COCCOCCn1c(/C=C/c2ccccc2)nc2ccccc21,11% (inactive)
23,O=S(=O)(NCc1ccccc1)c1ccccc1Br,4.19% (inactive)
24,CCN(CC)S(=O)(=O)c1ccc2c(c1)nc(CCC(=O)Nc1ccccc1Cc1ccccc1)n2CC,-0.79% (inactive)

row,SMILES,inhibition
1,COc1ccc(/C=C2\SC(=S)NC2=O)cc1OS(=O)(=O)c1ccc(NC(C)=O)cc1,-3.97% (inactive)
2,Cc1ccccc1N(CC(=O)Nc1ccccc1C(=O)O)S(C)(=O)=O,-1.04% (inactive)
3,CCN(CC)c1nc(-c2nn[nH]n2)nc(N(CC)CC)n1,-3.01% (inactive)
4,O=C(O)/C=C\C(=O)Nc1ccc(Oc2ccccc2)cc1,-4.64% (inactive)
5,CCOC(=O)C(=O)Nc1ccc(Oc2ccccc2)cc1,-13.3% (inactive)
6,CC(C)(C)NC(=O)C1CC(=O)OC12CCOC(C)(C)C2 (stereo not given),0.06% (inactive)
7,COC(=O)CN(c1ccccc1)S(=O)(=O)c1ccc(F)cc1,-4.89% (inactive)
8,O=[N+]([O-])C(=c1ccc2c(c1)N1C3=C(CCCC3)CC3CCCCC31N=2)[N+](=O)[O-] (stereo not given),-8.62% (inactive)
9,O=C(CSCC(=O)NC1CCCC1)Nc1ccccc1,6.01% (inactive)
10,O=C(CSCC(=O)NC1CC1)Nc1ccccc1,-9.05% (inactive)
11,CC(=O)c1ccc(NC(=O)CSC(C)C)cc1,0.93% (inactive)
12,CC(=O)c1ccc(NC(=O)CSCCO)cc1,-4.48% (inactive)
13,CC(=O)Nc1ccc(S(=O)(=O)N2CCN(C(C)CCc3ccccc3)CC2)cc1 (stereo not given),-9.9% (inactive)
14,CCc1ccc(OCCCC(=O)O)c(Br)c1,-8.18% (inactive)
15,COC(=O)c1ccc(COc2ccc3c4c(c(=O)oc3c2)CCC4)o1,-7.47% (inactive)
16,Cc1cc(C)n2nc(SCC(=O)N/N=C/c3cccc(Br)c3)nc2n1,-4.74% (inactive)
17,O=C(NC1(C(F)(F)F)C(=O)Nc2c1c(=O)[nH]c(=O)n2Cc1ccco1)C1CC1 (stereo not given),1% (inactive)
18,C=CCNC(=O)CSc1nnc(-c2ccccc2Cl)n1-c1c(C)n(C)n(-c2ccccc2)c1=O,-3.15% (inactive)
19,COc1ccc(CCNC(=O)CSc2cn(Cc3cccc(C)c3)c3ccccc23)cc1OC,4.76% (inactive)
20,CCc1nc2c(c(=O)[nH]1)C1(CCCC1)Cc1ccccc1-2,12.8% (inactive)
21,O=c1[nH]c(CN(CCO)CCO)nc2c1C1(CCCCC1)Cc1ccccc1-2,8.33% (inactive)
22,O=c1[nH]c(NCCO)nc2c1C1(CCCCC1)Cc1ccccc1-2,-9.4% (inactive)
23,O=c1[nH]c(NCCO)nc2c1C1(CCCC1)Cc1ccccc1-2,-4.7% (inactive)
24,COc1cccc2c3c(c(C)nc12)CC(C)O3 (stereo not given),-3.67% (inactive)

row,SMILES,inhibition
1,Cc1cc2c(C)nc3ccccc3c2o1,-3.45% (inactive)
2,Cc1cc(C(=O)NNC(=O)CCCCC(=O)NNC(=O)c2cc(C)[nH]n2)n[nH]1,1.69% (inactive)
3,O=C(CCCSc1nc(-c2ccco2)cc(C(F)(F)F)n1)Nc1ccc2c(c1)OCO2,6.6% (inactive)
4,Cc1noc2ncnc(Sc3ccccc3Cl)c12,8.85% (inactive)
5,Cc1ccccc1Sc1ncnc2onc(C)c12,-3.01% (inactive)
6,CCn1c(SCc2ccc(C(=O)Nc3nccs3)cc2)nnc1-c1ccc(NC(C)=O)cc1,0.27% (inactive)
7,CCn1c(SCc2ccc(C(=O)Nc3nccs3)cc2)nnc1-c1ccc(N)cc1,2.31% (inactive)
8,COC(=O)CNC(=O)c1cn(CC(C)C)c(=O)c2cc(OC)c(OC)cc12,-2.81% (inactive)
9,CC1CC(=O)c2cnc(N3CCOCC3)nc2C1 (stereo not given),5.78% (inactive)
10,O=C(CSc1nnnn1C1CCCC1)NCc1ccccc1,-3.18% (inactive)
11,CCCCn1c(=N)n(CC(O)COc2cccc(C)c2)c2ccccc21 (stereo not given),0.69% (inactive)
12,N=c1n(CCN2CCCCC2)c2ccccc2n1CC(O)COc1ccccc1 (stereo not given),-5.72% (inactive)
13,CCCn1c(=N)n(CC(O)COc2cccc(C)c2)c2ccccc21 (stereo not given),4.16% (inactive)
14,COc1ccc(OCC(O)Cn2c(=N)n(CCN3CCOCC3)c3ccccc32)cc1 (stereo not given),3.12% (inactive)
15,CC(C)N1CCN(Cc2nc3c(s2)CCCC3)CC1CCO (stereo not given),-2.24% (inactive)
16,COc1cc([C@@H]2c3cc4c(cc3[C@@H](NC3CCN(Cc5ccccc5)CC3)[C@H]3COC(=O)[C@H]23)OCO4)cc(OC)c1O,51.2% (inactive)
17,CC1=C(C(=O)OCc2ccc(C)cc2)C(c2ccc(O)c([N+](=O)[O-])c2)NC(=O)N1 (stereo not given),-1.03% (inactive)
18,COc1ccc(S(=O)(=O)N(CC(=O)NCC2CCCO2)c2ccccc2)cc1OC (stereo not given),-6.11% (inactive)
19,Cc1ncn2cc(-c3ccc(Cl)cc3Cl)[nH]c(=O)c12,11.2% (inactive)
20,Cc1cc(-c2ccc(Cl)cc2Cl)c(C#N)c(=O)[nH]1,-3.23% (inactive)
21,O=c1[nH]c(=O)n(-c2ccccc2)c2c1C(C(F)(F)F)(C(F)(F)F)N=C(CCC1CCCCC1)N2,-0.92% (inactive)
22,Cc1nc(N2CCCCC2)c2c(C)c(C(=O)Nc3ccccc3C(F)(F)F)sc2n1,1.26% (inactive)
23,Cc1nc(N2CCN(c3ccccn3)CC2)c2c(C)c(C(=O)Nc3ccc(F)cc3F)sc2n1,79.3% (inactive)
24,Cc1nc(N2CCOCC2)c2c(C)c(C(=O)Nc3ccccc3Cl)sc2n1,0.57% (inactive)

row,SMILES,inhibition
1,Cc1nc(N2CCOCC2)c2c(C)c(C(=O)Nc3ccc(F)cc3F)sc2n1,-1.7% (inactive)
2,CCN=C1NN=C(c2cc(C)n(Cc3ccco3)c2C)CS1,8.94% (inactive)
3,CCN(CCCNC(=O)CN(C)S(=O)(=O)c1ccc2c(c1)CCC(=O)N2)c1cccc(C)c1,-2.39% (inactive)
4,O=C(COC(=O)C1CCN(S(=O)(=O)c2cccs2)CC1)Nc1ccccc1Br,-7.27% (inactive)
5,O=c1[nH]c2ccccc2n1CCCN1CCCCC1,-2.47% (inactive)
6,CCCCn1c(=O)[nH]c2ccccc21,3.85% (inactive)
7,O=C(Nc1cccc(Cl)c1)/C(=C\c1cccnc1)NC(=O)c1ccco1,2.59% (inactive)
8,Cc1ccc(OCCNC(=O)c2cccc(Oc3ccc(C(F)(F)F)cc3[N+](=O)[O-])c2)cc1,1.39% (inactive)
9,Oc1ccc2ccccc2c1CN1CCCC1,12.7% (inactive)
10,CN1CCN(Cc2c(O)ccc3cc(Br)ccc23)CC1,21% (inactive)
11,Cc1ccc2c(c1)C1CN(C)CCC1N2C(=O)c1cn(-c2ccccc2)nc1-c1ccccc1 (stereo not given),10.5% (inactive)
12,O=C(CNC(=O)c1ccc(-c2ccccc2)cc1)OCc1c(Cl)cccc1Cl,-1.9% (inactive)
13,CC(=O)Nc1ccc(C(=O)NCC(=O)OCc2c(F)cccc2Cl)cc1,-1.08% (inactive)
14,COc1ccc(N(C(=O)c2ccco2)C(C(=O)NC2CCCC2)c2ccc(N(C)C)cc2)cc1 (stereo not given),-10.8% (inactive)
15,COc1ccc(NC(=O)N/C=C/c2ccccc2)cc1,-0.86% (inactive)
16,COc1cc(C(C[N+](=O)[O-])c2c(N)n(C)c(=O)n(C)c2=O)ccc1O (stereo not given),1.8% (inactive)
17,COc1ccccc1C(C[N+](=O)[O-])c1c(N)n(C)c(=O)n(C)c1=O (stereo not given),40.8% (inactive)
18,CCCOc1cccc(C2C(C(=O)c3ccco3)=C(O)C(=O)N2CCN(CC)CC)c1 (stereo not given),-7.15% (inactive)
19,CC(C(=O)N1CCCC1)N1CCN(c2ccccc2O)CC1 (stereo not given),-5.08% (inactive)
20,C/C(O)=C(\N=Nc1cc(C)ccc1O)C(N)=O,0.25% (inactive)
21,Cc1ccc(Cn2ccc(NC(=O)c3cc(C4CC4)on3)n2)cc1,-5.45% (inactive)
22,CCc1nc2sc3ccccc3c(=O)c2c(=O)n1CCOC,-3.87% (inactive)
23,COc1ccc(Cn2c(C(C)C)nc3sc4ccccc4c(=O)c3c2=O)cc1,17.7% (inactive)
